From PubChem BioAssay (NCI)
The panel holds about 83,000 compounds, 20% with a hit somewhere; the sample as a whole holds those more often.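 Single-dose data. Exposure time 48 hours. Values below 10 considered active.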 Unmarked numbers belong to inactive results. Activity calls are given as the source filed them.

Legend:
Experiment in all cases: NCI-60 one-dose screen, 48 h (100 = growth as untreated, 0 = no growth, -100 = all killed)
Conditions in all cases: 10 µM unless noted
SR leukemia = test system: SR leukemia
RPMI-8226 leukemia = test system: RPMI-8226 leukemia
OVCAR-8 ovarian = test system: OVCAR-8 ovarian
OVCAR-5 ovarian = test system: OVCAR-5 ovarian
OVCAR-4 ovarian = test system: OVCAR-4 ovarian
SK-OV-3 ovarian = test system: SK-OV-3 ovarian
IGROV1 ovarian = test system: IGROV1 ovarian
OVCAR-3 ovarian = test system: OVCAR-3 ovarian
HS 578T breast = test system: HS 578T breast
NCI/ADR-RES ovarian = test system: NCI/ADR-RES ovarian

Row | SMILES | growth (SR leukemia) | growth (RPMI-8226 leukemia) | growth (OVCAR-8 ovarian) | growth (OVCAR-5 ovarian) | growth (OVCAR-4 ovarian) | growth (SK-OV-3 ovarian) | growth (IGROV1 ovarian) | growth (OVCAR-3 ovarian) | growth (HS 578T breast) | growth (NCI/ADR-RES ovarian)
1 | COc1cc(/C=C2\CCCC3=C2N=C2SC(C)=NN2C3c2cc(OC)c(OC)c(OC)c2)cc(OC)c1OC (stereo not drawn) | 4.78% (active) | -25.6% (active) | 4.84% (active) | 67.3% | 54.3% | 60.3% | 24.4% | 21.2% | 25% | 8.69% (active)
2 | O=C(Nc1cccc(Cl)c1)c1cc([N+](=O)[O-])ccc1O | 57% | 25.4% | 69.3% | 68.8% | 46.1% | 59.8% | 62.5% | 42% | 41.9% | 
3 | COC12CC(=O)C(C(C)=O)=C(O)C1(C)c1c(O)c(C)c(O)c(C(C)=O)c1O2 (stereo not drawn) | 69.9% | 44.5% | 58.7% | 99.7% | 85.9% | 104% | 68.9% | 59.2% | 75.4% | 
4 | CC(=O)OCC1OC(OCC2OC(OC(C)=O)C(OC(C)=O)C(OC(C)=O)C2OC(C)=O)C(OC(C)=O)C(OC(C)=O)C1OC(C)=O (stereo not drawn) | 98% | 99.3% | 95.2% | 101% | 107% | 89.9% | 106% | 109% | 97.2% | 101%
5 | CCCCCCCCCCCCOB(OCCCCCCCCCCCC)OCCCCCCCCCCCC | 89.8% | 95.8% | 101% | 110% | 121% | -1.64% (active) | 107% | 74.3% | 107% | 97.6%
6 | COc1cc2nc(N3CCC[C@@H](NC4=CC(=O)c5ccccc5C4=O)C3)nc(N)c2cc1OC | -11.3% (active) | -44.1% (active) | -41.2% (active) | 110% | 81.5% | 112% | -82.3% (active) | -69.5% (active) |  | 
7 | CSc1ccccc1C#C/C=C\C#Cc1ccccc1N1CCCC1=O | 12.5% | 22.2% | 74.9% | 72.2% | 59.7% | 85.8% | -32.2% (active) | 50.9% | 98% | 
8 | O=C(Nc1ccccc1)OCC1OCOC(COC(=O)Nc2ccccc2)C1OC(=O)Nc1ccccc1 (stereo not drawn) | 18.1% | 40.1% | 32% | 52.5% | -44.6% (active) | 91.5% | 70.8% | 28.8% | 67.7% | 
9 | COc1cccc(-c2nc3sccn3c2-c2ccnc(NCCCNS(=O)(=O)c3ccc(F)cc3)n2)c1 | 28.9% | 17.4% | 17.3% | 116% | 25.2% | 72.7% | 34.6% | 37.4% | 57.3% | 
10 | O=C(O)Cc1ccc2c(c1)Cc1cccnc1O2 | 96.8% | 105% | 103% | 101% | 101% | 103% | 96.6% | 108% | 107% | 
11 | O=S(=O)(NCCCNc1cc(-c2cn(-c3ccccc3)nc2-c2cccc(O)c2)ccn1)c1ccc(Cl)cc1 | 4.43% (active) | 8.7% (active) | 20.4% | 37% | 34.7% | 33.1% | 27.5% | 26.6% | 5.52% (active) | 
12 | NC(=O)c1c(NC(=O)c2ccc3c(c2)OCO3)sc2c1CCC(=O)C2 | -19.6% (active) | -34.9% (active) | -15.9% (active) | -49.8% (active) | -70.8% (active) | -11.7% (active) | -17.1% (active) | -47% (active) | 16.7% | -6.35% (active)
13 | O=S(=O)(NCCNc1nccc(-c2c(-c3ccccc3)nc3sccn23)n1)c1ccc(O)cc1 | 18.2% | 52.8% | 40.8% | 87.1% | 56.5% | 65.3% | 22% | 38.9% | 64.6% | 85.5%
14 | CC(=O)n1cc([C@H]2CC[C@H](c3cn(C(C)=O)c4ccccc34)c3c2[nH]c2ccccc32)c2ccccc21 | 93.9% | 50.8% | 89.5% | 102% | 77.7% | 80.4% | 58.3% | 76.3% | 106% | 
15 | Nc1c(C(=O)Nc2cccc(C(F)(F)F)c2)sc2nc3c(cc12)C(O)CCC3 (stereo not drawn) | 24% | 15.6% | 46.2% | 53.5% | 58.5% | 25.7% | 54.4% | 2.06% (active) |  | 
16 | CC(=O)Oc1cccc(OC(C)=O)c1OC(C)=O | 89.6% | 105% | 106% | 99.9% | 105% | 87% | 101% | 111% | 107% | 108%
17 | C=CC(=O)N[C@H](/C=C/C(=O)OCC)Cc1ccc(-c2cc(Cl)cc(Cl)c2)cc1 | 68.7% | 73.8% | 76.6% | 95.5% | 83.6% | 94.6% | 93% | 89.5% | 94.8% | 
18 | C[N+](C)(C)c1ccc(CC2c3ccccc3-c3ccccc32)cc1 | 85% | 68.6% | 85.7% | 86.1% | 85.2% | 75.3% | 64.4% | 67% | 4.68% (active) | 107%
19 | N#Cc1ccc(NC(=O)c2ccc3cccnc3c2O)cc1 | 25.6% | 23.4% | 16% | 60.6% | 16.5% | 19.8% | 21.3% | 26% | 53.8% | 8.81% (active)
20 | Cc1sc2nc(CSc3nnc(-c4ccco4)o3)[nH]c(=O)c2c1C | 56.6% | 67.3% | 104% | 114% | 105% | 132% | 109% | 108% | 115% | 
21 | C[C@]12CC[C@@H]3c4cc(O)c(O)cc4CC[C@H]3[C@@H]1CC[C@@H]2O | 9.22% (active) | 30.9% | 51.6% | 98% | 49.7% | 29.5% | 60.2% | 11.5% |  | 
22 | CCCC1OC(c2ccc(C(C)C)cc2)OCC1CC (stereo not drawn) | 91.7% | 104% | 96.7% | 101% | 112% | 85.5% | 112% | 107% | 99.6% | 105%
23 | COc1ccc(-n2cnc3c(sc4ncc(Cl)cc43)c2=O)cc1 | 71.2% | 48.2% | 87.9% | 98.6% | 101% | 84.8% | 65.7% | 53.8% |  | 
24 | CC/C=C\C/C=C\C[C@H]1C/C=C2/C(=O)C=C[C@H]2C/C=C\CCC(=O)O1 | 4.9% (active) | 4.52% (active) | 0.0569% (active) | 25.4% | 42.6% | 31.3% | 3.81% (active) | -12.1% (active) | 40.2% | 17.9%
25 | COc1cccc2nc(Nc3ccc(NC(=O)c4ccc5ncccc5c4)cc3)ccc12 | 65.7% | 33.4% | 72.3% | 99.3% | 89.7% | 86.4% | 105% | 105% | 66.7% | 86%
26 | Nc1nc(-c2cc3ccccc3o2)cc(=O)c(=O)[nH]1 | 90.9% | 95.7% | 107% | 105% | 102% | 96.7% | 100% | 102% | 88.2% | 109%
27 | Cc1ccc(C(=O)c2sc3nc4c(cc3c2N)CCCC4)c(C)c1 | 9.04% (active) | -12.3% (active) | 17.5% | 47.2% | 39.8% | 19.9% | 41.4% | 12% |  | 
28 | C=C1C(=O)O[C@H]2[C@H]1CC/C(Cn1cc(-c3ccsc3)nn1)=C\CC[C@@]1(C)O[C@@H]21 | 3.37% (active) | -43.2% (active) | -4.45% (active) | -18.3% (active) | -46.6% (active) | 83.1% | -16% (active) | -94.8% (active) | 28.2% | 
29 | CCN(CC)CCCNc1nc(C)cc(Nc2ccc3nc(C)cc(N)c3c2)n1 | 110% | 102% | 106% | 102% | 116% | 89.9% | 97.8% | 106% | 109% | 
